Compounds without any hit were thinned out: in the full panel of roughly 79,000, 15% have a hit. Values without a mark were called inactive. Activity calls are given as the source filed them. Cut-off read from the data, not from the text of the source: active = growth inhibition above about 70%; inactive = the rest.
How the values were obtained:
[1] = NCI Yeast Anticancer Drug Screen. Data for the rad50 strain (AID 155);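 note: 0% = growth of vehicle-only cultures of the same strain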; conditions: S. cerevisiae rad50 strain growth inhibition, stronger effect = higher value
How it was run: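 Inhibition values express reduced yeast growth in compound-treated cultures relative to vehicle-treated controls.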

[2] = NCI Yeast Anticancer Drug Screen. Data for the mec2-1 strain (AID 157); conditions: S. cerevisiae mec2-1 strain, stronger effect = higher value
How it was run: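 Yeast mec2-1 mutant treated with compound. Readout: growth inhibition vs vehicle controls.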

[3] = NCI Yeast Anticancer Drug Screen. Data for the sgs1 mgt1 strain (AID 161);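 note: 0% = growth of cultures given vehicle only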; conditions: S. cerevisiae sgs1 mgt1 strain, stronger effect = higher value
How it was run: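 Test agents were incubated with a DNA-repair-mutant yeast strain. Growth was then read and compared against vehicle-treated controls.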

[4] = NCI Yeast Anticancer Drug Screen. Data for the cln2 rad14 strain (AID 165);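 note: 0% = growth equal to vehicle treated cultures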; conditions: S. cerevisiae cln2 rad14 strain, stronger effect = higher value
How it was run: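 cln2 rad14 yeast strain; compound exposure; growth inhibition read vs vehicle controls.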

[5] = NCI Yeast Anticancer Drug Screen. Data for the bub3 strain (AID 167); conditions: S. cerevisiae bub3 mutant strain, stronger effect = higher value
How it was run: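 Steps: expose the mutant yeast strain to compound; grow alongside vehicle-treated cultures; measure growth; express inhibition against the vehicle cultures.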

[6] = NCI Yeast Anticancer Drug Screen. Data for the mlh1 rad18 strain (AID 175); conditions: S. cerevisiae mlh1 rad18 strain growth inhibition, stronger effect = higher value
How it was run: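 Yeast w/ defined DNA-repair lesions; compound exposure; growth vs vehicle controls → % inhibition.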

[7] = at 5.0 µM (retest, dose inferred, filed as 0.5)
[8] = at 50.0 µM (retest, dose inferred, filed as 5.0)

Row | SMILES | growth inhibition [1, 7] | growth inhibition [1, 8] | growth inhibition ([1]; at 50.0 µM) | growth inhibition [2, 7] | growth inhibition [2, 8] | growth inhibition ([2]; at 50.0 µM) | growth inhibition [3, 7] | growth inhibition [3, 8] | growth inhibition ([3]; at 50.0 µM) | growth inhibition [4, 7] | growth inhibition [4, 8] | growth inhibition ([4]; at 50.0 µM) | growth inhibition [5, 7] | growth inhibition [5, 8] | growth inhibition ([5]; at 50.0 µM) | growth inhibition [6, 7] | growth inhibition [6, 8] | growth inhibition ([6]; at 50.0 µM)
1 | CCCCCCCCC1OC1CCCCCCCC(=O)OCC1CO1 (configuration not stated) | 1% | -11% | 3.45% | 1% | -10% | -18.7% | 1% | -10% | 8.9% | 5% | 5% | 29.1% | -3% | -16% | -25.1% | 25% | -14% | -40.8%
2 | NC(=S)NNCCC(=O)Nc1ccccc1C(F)(F)F | 2% | 3% | -9.75% | -2% | 2% | 12.2% | 3% | 4% | -1.9% | -3% | 7% | 6.15% | 0% | 1% | 65.8% | -2% | 7% | 2.75%
3 | CCNC(=O)COc1ccc(Cl)cc1Cl | -2% | 10% | -17.6% | -10% | 2% | -19.4% | 0% | -6% | -15.4% | 7% | 13% | 38.8% | -5% | -3% | -29.4% | 8% | 2% | -27.4%
4 | CC1c2cc(c3c(c2O)CN([C@@H](C)C2CCCCC2)CO3)C(C)c2cc(c3c(c2O)CN([C@@H](C)C2CCCCC2)CO3)C(C)c2cc(c3c(c2O)CN([C@@H](C)C2CCCCC2)CO3)C(C)c2cc1c1c(c2O)CN([C@@H](C)C2CCCCC2)CO1 (some centres not stated) | -3% | -5% | 36.6% | -1% | -28% | 2.9% | -3% | -10% | 42.9% | -2% | -44% | 30.8% | -1% | -13% | 69.2% | -6% | -16% | 47.3%
5 | c1cc[c]([Sn]([S]c2cccc3cccnc23)([c]2ccccc2)[c]2ccccc2)cc1 | 100% (active) | 98% (active) | 96.3% (active) | 100% (active) | 100% (active) | 98.7% (active) | 100% (active) | 99% (active) | 96.9% (active) | 99% (active) | 99% (active) | 94.2% (active) | 99% (active) | 99% (active) | 99% (active) | 100% (active) | 99% (active) | 98.1% (active)
6 | Cc1c(F)c(C)c(C(=O)O)c(C)c1F | 26% | 99% (active) | 99.4% (active) | 27% | 98% (active) | 99.5% (active) | 20% | 99% (active) | 99.5% (active) | 8% | 99% (active) | 99.2% (active) | 11% | 99% (active) | 99.2% (active) | 27% | 100% (active) | 99.6% (active)
7 | CCC(C)n1c(C)nc2c(N)cc(C(F)(F)F)cc21 (configuration not stated) | 0% | 11% | 74% (active) | 3% | 30% | 95.8% (active) | 4% | 38% | 93.7% (active) | 1% | 8% | 98.8% (active) | -4% | 9% | 98% (active) | 0% | 28% | 94.5% (active)
8 | CC(C)c1ccc2c(c1)CC[C@@H]1[C@](C)(CO)CCC[C@]21C | 4% | 94% (active) | 34.8% | 4% | 94% (active) | 89.8% (active) | 0% | 99% (active) | 43.2% | 2% | 96% (active) | 68.2% | -3% | 95% (active) | 89.1% (active) | -16% | 95% (active) | 97.3% (active)
9 | COc1ccc2c(c1OC)C1=C(C2=O)c2cc3c(cc2CCN1)OCO3 | -4% | 76% (active) | 23.1% | 0% | 86% (active) | 45.7% | 9% | 92% (active) | 61.5% | 2% | 95% (active) | 40.9% | -15% | 51% | 68.4% | 8% | 93% (active) | 53.1%
10 | Nc1cc2c(nc3c4ccccc4c(N)cc3[n+]2-c2cccc3ccccc23)c2ccccc12 (tested in a mixture with another compound) | 95% (active) | 92% (active) | 89.4% (active) | 62% | 92% (active) | 90.2% (active) | 59% | 94% (active) | 89.2% (active) | 31% | 89% (active) | 84.5% (active) | 61% | 91% (active) | 84.8% (active) | 79% (active) | 91% (active) | 89.8% (active)
11 | CCOC(=O)/C(=C/O)c1c[nH]c2ccccc12 | 0% | 94% (active) | 97.8% (active) | -4% | 95% (active) | 98.3% (active) | -4% | 95% (active) | 96.8% (active) | 1% | 96% (active) | 96% (active) | 0% | 96% (active) | 97.3% (active) | 3% | 96% (active) | 97.7% (active)
12 | CCC[N+]1=C(/C=C/c2cc(C)c3cccnc3c2O)C(C)(C)c2ccccc21 | 12% | 94% (active) | 93.7% (active) | 27% | 95% (active) | 90.3% (active) | 7% | 93% (active) | 86.5% (active) | -7% | 90% (active) | 81.8% (active) | 4% | 93% (active) | 92% (active) | 19% | 93% (active) | 93% (active)
13 | [Cu+2].c1ccc2n[nH]nc2c1 | 99% (active) | 99% (active) | 98.8% (active) | 99% (active) | 99% (active) | 99.3% (active) | 98% (active) | 99% (active) | 98.5% (active) | 70% (active) | 99% (active) | 98.3% (active) | 96% (active) | 99% (active) | 98.6% (active) | 99% (active) | 99% (active) | 98.7% (active)
14 | C1CCC(CC2CCC(NC3=NCCO3)CC2)CC1 (configuration not stated) | -23% | 97% (active) | 88.6% (active) | -12% | 96% (active) | 87.5% (active) | -22% | 99% (active) | 87.2% (active) | -8% | 91% (active) | 88.2% (active) | -35% | 98% (active) | 91.2% (active) | -9% | 99% (active) | 84.3% (active)
15 | CS/C(C#N)=C(\C#N)SC | 10% | 78% (active) | 79.2% (active) | 3% | 27% | 16.3% | 2% | 23% | 67.6% | 3% | 12% | 23.6% | 2% | 59% | 53.1% | 7% | 35% | 43.5%
16 | CC(NC(=O)OCc1ccccc1)C(=O)NC(Cc1ccccc1)C(=O)OCc1ccccc1 (configuration not stated) | 1% | 5% | -17.6% | 37% | 2% | -5.05% | -2% | -1% | 22% | 5% | 2% | 36.6% | -3% | -7% | -4.4% | 1% | 7% | 6.45%
17 | CCCCOc1ccc(CN2CCOC2=O)cc1 | 3% | 8% | 38.6% | 7% | 12% | 17.8% | 4% | 4% | 10.6% | 5% | 9% | 28.3% | 7% | 7% | 6.3% | 0% | 3% | 55.4%
18 | CN(c1ccccc1)N(C)c1ccccc1 | -1% | 22% | 40.6% | -3% | -1% | -3.45% | -5% | -16% | -17.4% | 8% | 15% | -33.2% | 5% | 5% | -7.8% | 3% | 26% | 4%
19 | CCCCNC(=O)OCCN=C1c2ccccc2C(Br)C(Br)c2ccccc21 (configuration not stated) | 5% | 37% | 98.4% (active) | 2% | 23% | 98.5% (active) | -5% | 21% | 97.3% (active) | 7% | 20% | 97.8% (active) | 9% | 28% | 97.8% (active) | 13% | 74% (active) | 98.5% (active)

Source: PubChem BioAssay (NCI)
